# From PubChem BioAssay
# The source made the active and inactive calls. Unless noted, the rule behind the calls is not given here.
# Tests used:
# [1] = system: Wnt5a (protein binding on small-molecule microarray); assay: Wnt5a binders on small-molecule microarray, primary screen, biophysical, 635/667 nm fluorescence (AID 1142); conditions: 635 nm fluorescence, higher = more signal;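 note: fluorescence read at 667 nm with signal to noise per printed feature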
# [2] = cell viability in Huh7 cells, primary screen, cytotoxicity control for HCV replication inhibitor project, CellTiter-Glo luminescence, basal, 48 h (AID 1143); conditions: Huh7 HCV replicon, higher = more signal, called active from +8 up or from −8 down;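 note: Huh7 hepatoma cells carrying a hepatitis C replication reporter with no stimulus; test concentration not given here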
# [3] = P. aeruginosa biofilm formation inhibitors, primary screen, PAO1 strain, BacTiter-Glo luminescence, LB-PBS (AID 1144); conditions: 12 h, higher = more signal
# [4] = CREB reporter modulators without forskolin, primary screen, cell-based, PC12, CRE-LacZ reporter, unstimulated (AID 1145); conditions: no forskolin, luminescence, 4.5 h, higher = more signal, called active from +8 up or from −8 down
# [5] = CREB reporter modulators under forskolin, primary screen, cell-based, PC12, CRE-LacZ reporter, forskolin-stimulated (AID 1146); conditions: luminescence, 4.5 h, higher = more signal, called active from +8 up or from −8 down;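 note: PC12 cells with 6xCRE LacZ reporter stimulated by forskolin 10 µM; beta-galactosidase reporter signal reflecting CREB driven transcription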
# [6] = biological target: Streptavidin (Streptomyces avidinii) (UniProt P22629); assay: streptavidin binders on small-molecule microarray, primary screen, artefact control for SMM compound annotation, biophysical, 635/667 nm fluorescence (AID 1147); conditions: streptavidin binding, higher = more signal;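 note: signal reflects streptavidin binding to arrayed compounds as a control protein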
# Chain of Streptavidin (Streptomyces avidinii) (P22629 whole entry, looked up): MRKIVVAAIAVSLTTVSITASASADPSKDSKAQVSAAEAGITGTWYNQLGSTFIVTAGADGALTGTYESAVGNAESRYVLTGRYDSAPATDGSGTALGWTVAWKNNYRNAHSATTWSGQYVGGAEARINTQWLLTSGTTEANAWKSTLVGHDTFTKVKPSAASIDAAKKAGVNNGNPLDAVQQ
# [7] = small-molecule binders of probe aInhba, primary screen, biochemical, small-molecule microarray, 635/667 nm fluorescence (AID 1148); conditions: higher = more signal;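 note: score merges 667nm spot fluorescence with signal-to-noise for antibody binding to printed compounds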
# Torsin-1A (Homo sapiens) [8] = biological target: Torsin-1A (Homo sapiens) (UniProt O14656); assay: torsin A binders from cell lysate, primary screen, small-molecule microarray, wild-type, 635/667 nm (AID 1149); conditions: COS7 hTOR1A-WT lysate, 635 nm fluorescence, higher = more signal
# Chain of Torsin-1A (Homo sapiens) (O14656 whole entry, looked up): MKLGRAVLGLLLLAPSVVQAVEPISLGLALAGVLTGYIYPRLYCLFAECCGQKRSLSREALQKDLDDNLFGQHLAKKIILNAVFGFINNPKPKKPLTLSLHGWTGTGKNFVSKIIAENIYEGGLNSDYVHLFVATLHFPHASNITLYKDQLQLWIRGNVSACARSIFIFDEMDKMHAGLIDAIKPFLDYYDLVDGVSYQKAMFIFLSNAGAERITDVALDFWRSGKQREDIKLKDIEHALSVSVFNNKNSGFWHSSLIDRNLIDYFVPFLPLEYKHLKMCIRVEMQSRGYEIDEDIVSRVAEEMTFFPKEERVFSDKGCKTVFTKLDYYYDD
# Torsin-1A (Homo sapiens) [9] = biological target: Torsin-1A (Homo sapiens) (UniProt O14656); assay: small-molecule binders of mutant TOR1A in lysate, primary screen, cell lysate, small-molecule microarray, COS7 lysate, 635/667 nm fluorescence (AID 1150); conditions: COS7 hTOR1A mutant lysate, 635 nm fluorescence, higher = more signal;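 note: score pools 667 nm emission and signal to noise measuring lysate protein binding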
# [10] = system: Sonic hedgehog protein (Shh); assay: small-molecule binders of Shh protein, primary screen, biochemical, small-molecule microarray, 635/667 nm fluorescence (AID 1151); conditions: small-molecule microarray binding, 635 nm fluorescence; higher = more signal;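 note: Shh protein binding to compounds spotted on small-molecule microarray slides; score combines spot fluorescence intensity with signal-to-noise across triplicate slides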
# [11] = E. coli DRC41 culture turbidity changes, primary screen, E. coli filamentation inducer project, strain DRC41, OD650, 48 h (AID 1152);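 note: E. coli MC1000 strain DRC41 lacking acrAB efflux pump and sulA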; conditions: E. coli DRC41 (acrAB sulA), higher = more signal, called active from +8 up or from −8 down
# [12] = small-molecule binders of probe aLefty1, primary screen, biochemical, small-molecule microarray, 635/667 nm fluorescence (AID 1153); conditions: higher = more signal;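 note: score merges spot fluorescence with signal-to-noise ratio from the scanned slide images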
# [13] = PSAC antagonists in infected red cells, primary screen, cell-based, P. falciparum Indochina, OD700, 1 h (AID 1154); conditions: P. falciparum Indochina infected RBC osmotic lysis, higher = more signal, called active from +8 up or from −8 down
# [14] = PSAC antagonists in infected red cells, primary screen, cell-based, P. falciparum Indochina, OD700, 2 h (AID 1155);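 note: lysis reports solute entry through the parasite surface anion channel PSAC; channel blockers reduce lysis of infected cells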; conditions: P. falciparum Indochina infected erythrocytes, osmotic lysis OD700; higher = more signal, called active from +8 up or from −8 down
# [15] = osmotic lysis modulators in infected erythrocytes, primary screen, PSAC antagonist project, cell-based, P. falciparum Indochina, OD700, 3 h (AID 1156); conditions: higher = more signal, called active from +8 up or from −8 down
# [16] = PSAC antagonists in infected red cells, primary screen, cell-based, P. falciparum Indochina, OD700, 18 h (AID 1157); conditions: P. falciparum Indochina infected erythrocytes, osmotic lysis OD700, 18 h; higher = more signal, called active from +8 up or from −8 down
# [17] = modulators of S6 phosphorylation in cells, primary screen, cell-based, A549, cytoblot, luminescence, serum-stimulated (AID 1158); conditions: A549 phospho-S6 cytoblot, 5 h, higher = more signal;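 note: serum-stimulated A549 lung adenocarcinoma cells; signal is phosphorylated S6 detected by cytoblot immunostaining with HRP secondary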
# [18] = biological target: NADPH oxidase 2 (Homo sapiens) (UniProt P04839); assay: NOX2-dependent H2O2 signal modulators, primary screen, NOX inhibitor project, cell-based, HEK293-NOX2, PMA-stimulated, Amplex Red fluorescence (AID 1159); conditions: 45 min, higher = more signal, called active from +8 up or from −8 down; note: test concentration not given here
# Chain of NADPH oxidase 2 (Homo sapiens) (P04839 whole entry, looked up): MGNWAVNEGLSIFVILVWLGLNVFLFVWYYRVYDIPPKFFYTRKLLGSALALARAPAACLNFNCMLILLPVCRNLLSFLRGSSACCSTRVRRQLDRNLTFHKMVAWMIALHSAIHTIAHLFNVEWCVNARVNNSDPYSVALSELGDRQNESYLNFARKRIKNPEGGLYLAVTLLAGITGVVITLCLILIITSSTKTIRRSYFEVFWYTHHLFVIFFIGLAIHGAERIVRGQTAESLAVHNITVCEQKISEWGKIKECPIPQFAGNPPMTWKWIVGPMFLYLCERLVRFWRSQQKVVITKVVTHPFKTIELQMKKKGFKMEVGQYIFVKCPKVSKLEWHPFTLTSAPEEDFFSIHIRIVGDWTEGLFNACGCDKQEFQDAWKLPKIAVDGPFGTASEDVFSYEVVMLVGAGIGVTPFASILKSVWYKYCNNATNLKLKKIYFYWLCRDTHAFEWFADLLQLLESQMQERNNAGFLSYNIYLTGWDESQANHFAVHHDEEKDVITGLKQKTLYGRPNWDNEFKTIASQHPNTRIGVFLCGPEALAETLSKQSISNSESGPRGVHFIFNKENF
# [19] = biological target: NADPH oxidase 4 (Homo sapiens) (UniProt Q9NPH5); assay: NOX4-dependent H2O2 signal modulators, primary screen, NOX inhibitor project, cell-based, HEK293-NOX4, tetracycline-induced, Amplex Red fluorescence (AID 1160); conditions: 45 min, higher = more signal, called active from +8 up or from −8 down
# Chain of NADPH oxidase 4 (Homo sapiens) (Q9NPH5 whole entry, looked up): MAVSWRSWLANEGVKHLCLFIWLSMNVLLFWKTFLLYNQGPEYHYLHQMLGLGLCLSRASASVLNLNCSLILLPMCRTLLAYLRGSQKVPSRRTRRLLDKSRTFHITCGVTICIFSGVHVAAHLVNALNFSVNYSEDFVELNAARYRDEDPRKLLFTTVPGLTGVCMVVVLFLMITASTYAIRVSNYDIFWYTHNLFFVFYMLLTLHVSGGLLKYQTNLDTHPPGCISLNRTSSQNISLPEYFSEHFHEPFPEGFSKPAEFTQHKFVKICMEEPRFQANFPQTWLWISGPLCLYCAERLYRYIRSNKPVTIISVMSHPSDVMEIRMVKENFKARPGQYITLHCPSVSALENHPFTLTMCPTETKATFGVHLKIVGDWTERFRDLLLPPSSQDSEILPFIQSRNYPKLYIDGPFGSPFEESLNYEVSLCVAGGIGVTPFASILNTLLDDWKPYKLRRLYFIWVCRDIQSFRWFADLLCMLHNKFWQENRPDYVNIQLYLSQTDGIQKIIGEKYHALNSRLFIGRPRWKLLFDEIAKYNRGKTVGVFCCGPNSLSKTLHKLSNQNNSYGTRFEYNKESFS
# [20] = biological target: NADPH oxidase 5 (Homo sapiens) (UniProt Q96PH1); assay: NOX5-dependent H2O2 signal modulators, primary screen, NOX inhibitor project, cell-based, HEK293-NOX5, Amplex Red fluorescence (AID 1161); conditions: HEK293-NOX5, ionomycin, 45 min, higher = more signal
# Chain of NADPH oxidase 5 (Homo sapiens) (Q96PH1 whole entry, looked up): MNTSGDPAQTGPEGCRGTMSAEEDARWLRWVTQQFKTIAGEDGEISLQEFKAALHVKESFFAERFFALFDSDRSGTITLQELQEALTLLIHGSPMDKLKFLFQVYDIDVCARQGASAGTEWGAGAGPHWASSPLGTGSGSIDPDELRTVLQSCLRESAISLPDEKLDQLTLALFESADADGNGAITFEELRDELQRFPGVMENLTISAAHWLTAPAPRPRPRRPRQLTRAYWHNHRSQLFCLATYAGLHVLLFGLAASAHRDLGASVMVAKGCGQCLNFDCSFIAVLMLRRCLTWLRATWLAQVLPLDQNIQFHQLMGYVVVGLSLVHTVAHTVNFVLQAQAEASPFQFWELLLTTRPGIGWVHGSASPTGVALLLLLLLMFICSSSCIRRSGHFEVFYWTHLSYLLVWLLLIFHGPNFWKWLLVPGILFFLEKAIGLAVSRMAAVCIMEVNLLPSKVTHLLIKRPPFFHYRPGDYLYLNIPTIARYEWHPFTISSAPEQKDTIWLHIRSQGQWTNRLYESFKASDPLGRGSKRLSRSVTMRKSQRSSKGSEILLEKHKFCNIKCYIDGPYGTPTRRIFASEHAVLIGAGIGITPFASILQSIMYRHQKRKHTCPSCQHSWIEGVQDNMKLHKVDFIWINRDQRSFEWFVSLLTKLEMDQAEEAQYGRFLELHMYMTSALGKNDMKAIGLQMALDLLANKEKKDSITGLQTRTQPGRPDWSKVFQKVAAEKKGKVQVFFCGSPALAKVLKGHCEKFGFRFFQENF
SMILES,composite z-score [1],z-score [2],z-score [3],z-score [4],z-score [5],composite z-score [6],composite z-score [7],composite z-score (Torsin-1A (Homo sapiens) [8]),composite z-score (Torsin-1A (Homo sapiens) [9]),composite z-score [10],z-score [11],composite z-score [12],z-score [13],z-score [14],z-score [15],z-score [16],z-score [17],z-score [18],z-score [19],z-score [20]
C=CCOC(=O)[C@H]1[C@@H]2C(=O)O[C@@H](c3ccccc3)[C@@H](c3ccccc3)N2[C@@H](c2ccc(OCCOC(=O)[C@H]3C[C@H]4C(=O)N5CCC[C@H]5C(=O)N4[C@H]3c3ccc(O)cc3)cc2)[C@]12C(=O)Nc1ccc(I)cc12,1.61,-2.04 (inactive),1.03 (inactive),0.0043 (inactive),0.803 (inactive),1.93,1.3,2.59,2.65,2.04,0.917 (inactive),1.99,0.234 (inactive),-0.588 (inactive),-1.27 (inactive),-1.39 (inactive),0.555,-1.32 (inactive),-1.09 (inactive),-0.351
COC(=O)C=C(CC(O)c1cccc(Cl)c1)OC (stereo not given),0.321,-2.41 (inactive),-0.179 (inactive),-0.116 (inactive),-0.809 (inactive),0.307,1.09,0.208,1.11,-0.425,0.502 (inactive),1.6,19.4 (active),2.27 (inactive),-0.188 (inactive),-0.936 (inactive),0.794,0.0865 (inactive),-0.0239 (inactive),0.219
COCCOC(=O)N1C(=O)[C@@]2(c3cc(C#CC4=CCCCC4)ccc31)[C@H](C(N)=O)[C@H]1C(=O)O[C@H](c3ccccc3)[C@H](c3ccccc3)N1[C@@H]2c1ccc(OCCO)cc1,0.14,-4.37 (inactive),-1.72 (inactive),-0.195 (inactive),-0.327 (inactive),-0.602,-0.406,0.394,0.644,1.02,0.102 (inactive),-0.273,6.77 (inactive),3.03 (inactive),2.5 (inactive),1.96 (inactive),0.375,1.54 (inactive),1.41 (inactive),1.96
CN(C)CCCNC(=O)[C@@]1(C)c2ccccc2C(=O)N(Cc2cc(F)cc(C(F)(F)F)c2)[C@H]1c1ccc(CO)cc1,-0.569,-1.69 (inactive),1.25 (inactive),-0.0888 (inactive),0.506 (inactive),-0.432,-0.179,-1.2,0.301,-0.335,-0.0995 (inactive),0.0391,2.41 (inactive),0.159 (inactive),1.32 (inactive),-0.0617 (inactive),-0.0103,-0.655 (inactive),0.835 (inactive),0.463
O=C(O)[C@@]1(CCS(=O)(=O)c2ccccc2)COC(c2ccc(OCCCO)cc2)=N1,-0.142,0.122 (inactive),1.98 (inactive),-0.389 (inactive),-0.298 (inactive),-0.439,-0.108,-0.792,0.333,-1.03,-0.513 (inactive),-0.0601,1.58 (inactive),-0.783 (inactive),-0.821 (inactive),-0.392 (inactive),-0.312,-0.0194 (inactive),0.85 (inactive),0.779
CCCC[C@H]1OB(O)C[C@H]2C1=C(COc1ccccc1)C[C@H]1C(=O)N(C)C(=O)[C@H]12,0.195,-0.348 (inactive),1.04 (inactive),1.77 (inactive),0.899 (inactive),-0.385,-0.0933,-0.212,0.138,0.853,-0.882 (inactive),-0.0989,1.31 (inactive),-0.252 (inactive),-0.761 (inactive),0.232 (inactive),-0.149,-0.405 (inactive),0.509 (inactive),0.224
O=C(C1N=C(c2ccc(OCCCO)cc2)N(c2ccccc2)O1)N1CCOCC1 (stereo not given),0.427,-3.19 (inactive),-0.59 (inactive),0.185 (inactive),-0.472 (inactive),0.637,0.0947,0.652,0.219,0.476,1.72 (inactive),0.0721,24.4 (active),4.44 (inactive),-0.593 (inactive),-0.121 (inactive),1.75,-3.16 (inactive),-0.258 (inactive),-0.432
CS(=O)(=O)CCOC(=O)C1=CC(CCCO)=CC(c2ccc(CN3CCCC3)cc2)N(Cc2cc3c(cc2Br)OCO3)C=C1C(=O)OCCS(C)(=O)=O (stereo not given),0.592,-0.277 (inactive),0.814 (inactive),4.06 (inactive),-1.45 (inactive),1.5,0.229,2.09,2.13,0.404,-0.357 (inactive),0.485,0.246 (inactive),-0.211 (inactive),1.14 (inactive),0.111 (inactive),-0.606,2.54 (inactive),0.524 (inactive),0.597
